Active and inactive are the calls of the source.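 The calls were made as follows: active = compounds whose dose series gives a full or clear partial fitted curve of increased nuclear translocation; inconclusive = weak partial curve or effect only at the top dose; inactive = no dose-dependent translocation response.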
What follows are compounds tested against Glucocorticoid receptor (Homo sapiens) (UniProt P04150) (assay: GR-GFP Redistribution (AID 450)). Details: U2OS GR-GFP nuclear translocation, laser cytometry, 2 h.
Chain of Glucocorticoid receptor (Homo sapiens) (P04150 whole entry, looked up): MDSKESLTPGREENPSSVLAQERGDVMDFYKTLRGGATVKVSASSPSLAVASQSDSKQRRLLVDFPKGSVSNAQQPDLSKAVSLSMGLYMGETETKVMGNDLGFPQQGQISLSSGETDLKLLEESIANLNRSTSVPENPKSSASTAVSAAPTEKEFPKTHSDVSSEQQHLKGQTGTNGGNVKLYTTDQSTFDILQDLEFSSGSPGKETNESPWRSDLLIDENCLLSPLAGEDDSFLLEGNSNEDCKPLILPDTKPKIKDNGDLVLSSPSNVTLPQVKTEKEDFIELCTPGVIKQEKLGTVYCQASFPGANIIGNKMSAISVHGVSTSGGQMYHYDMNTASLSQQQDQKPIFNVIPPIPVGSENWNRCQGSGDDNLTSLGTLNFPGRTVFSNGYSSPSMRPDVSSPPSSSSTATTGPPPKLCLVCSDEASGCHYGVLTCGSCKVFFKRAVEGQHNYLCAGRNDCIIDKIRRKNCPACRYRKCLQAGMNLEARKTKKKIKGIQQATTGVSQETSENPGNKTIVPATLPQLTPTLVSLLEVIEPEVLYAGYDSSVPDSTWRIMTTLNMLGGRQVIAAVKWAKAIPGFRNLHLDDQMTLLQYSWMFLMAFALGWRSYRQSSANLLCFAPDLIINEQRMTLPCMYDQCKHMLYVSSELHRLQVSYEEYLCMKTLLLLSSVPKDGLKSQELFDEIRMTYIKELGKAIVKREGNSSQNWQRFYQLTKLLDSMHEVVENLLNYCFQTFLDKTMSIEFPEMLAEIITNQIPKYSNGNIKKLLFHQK
From the text: NIH Molecular Libraries Screening Centers Network [MLSCN]
NIH Chemical Genomics Center [NCGC]
The glucocorticoid receptor (GR) Redistribution assay (BioImage) enables the visualization of GR cytoplasmic to nuclear translocation by the use of a GR-GFP fusion. GR is normally cytosolic, however ligands such as dexamethasone, cause nuclear translocation where the protein binds to response elements and interacts with various co-factors to modulate transcription. Because both functional agonists and antagonists can induce nuclear translocation, this assay can detect ligands regardless of their effects on gene expression. GR-GFP expressing U20S cells were used here. Dexamethasone was the positive control for translocation and data normalization. Detection of nuclear translocation was performed in 1536-well plates using the Acumen laser scanning plate cytometer (TTP LabTech). Validation of this assay and a detailed protocol have been described.
NCGC Assay Protocol Summary:
GR-GFP U2OS cells were maintained in DMEM with Glutamax and high glucose, 1% v/v penicillin-streptomycin, and 0.5 mg/mL Geneticin. For cell culture, 10% […] fetal bovine serum (FBS) was used (Invitrogen #26140-079). For cell plating 10% dextran, charcoal-stripped FBS (Hyclone SH30068.03) was used. U2OS cells were trypsin treated, suspended in medium, and passed through a 40 um basket filter. The cells were seeded at 600 cells/5 uL/well into clear-bottom black sided 1536-well plates and incubated for approximately 20 hrs, 37degC, 5%, CO2 in a tissue culture incubator. Twenty-three nL of compound was delivered by pin tool and the plates were incubated as above for 2 hrs. The compounds were tested as a 7-point titration ranging from 46 uM to 0.6 nM. The cells were fixed using the Kalypsys Washer/Dispenser station. The fixing protocol involved aspiration of the cell media, addition of 6 uL/well of PBS, aspiration of PBS, addition of 5uL/well of 100% methanol, aspiration of methanol, and addition of 3 uL/well PBS with 1.5 uM propidium iodide (PI). The plates were read by the Acumen Explorer using a 1 x 8 um scan of the whole well area. PI fluorescence triggered the collection of PI and GFP signals. A nuclei population was defined by a 10 to 100 um width and depth filter that eliminated small and large fluorescent particles. Two subpopulations of nuclei were then defined by peak intensity of GFP fluorescence to obtain translocated and untranslocated objects. The number of translocated objects was used for data normalization.
Keywords: NIH Roadmap, MLSCN, MLI, MLSMR, sOGT, qHTS, NCGC
In the case of `CN1CCN(c2ncc3nc(CCc4ccccc4)c(=O)n(CCc4ccccc4)c3n2)CC1`, the Potency is reported as > 9.22 µM (inactive).
In the case of `COc1ncc2nc(-c3ccccc3)c(=O)n(Cc3cccs3)c2n1`, the Potency is reported as > 9.22 µM (inactive).
For `Cc1cccc(CNc2ncncc2-c2ccccc2C)c1`, the Potency was > 46 µM (inactive).
With `COc1cccc(-c2nc(NC3CC3)c3ccccc3n2)c1` the Potency was > 46 µM (inactive).
For `CCCCN1CCC(COC(=O)c2cc(Cl)c(N)c3c2OCCO3)CC1`, the Potency was > 46 µM (inactive).
`COc1ccc(Oc2ncc3nc(-c4cccc(C#N)c4)c(=O)n(CCC#N)c3n2)cc1` was tested, and the Potency was > 9.22 µM (inactive).
With `N#Cc1c(-c2ccccc2)no[n+]1[O-]` the Potency was > 46 µM (inactive).
`COc1cccc(Nc2ncc3ncc(=O)n(CCC#N)c3n2)c1` was tested, and the Potency was > 9.22 µM (inactive).
In the case of `COc1ccc2[nH]cc(CCNc3ncnc4ccc(-c5cccc(C#N)c5)cc34)c2c1`, the Potency is reported as > 46 µM (inactive).
`COc1ccccc1CNc1nc(-c2cccc(NS(C)(=O)=O)c2)nc2ccccc12` was tested, and the Potency was > 46 µM (inactive).
In the case of `COCCn1c(=O)c(CCc2ccccc2)nc2cnc(OCc3ccccc3)nc21`, the Potency is reported as > 9.22 µM (inactive).
For `COc1ccccc1-c1nccc(NCc2cccs2)n1`, the Potency was > 46 µM (inactive).
For `COc1ccc2[nH]cc(CCNc3ncncc3-c3ccccc3OC)c2c1`, the Potency was > 46 µM (inactive).
For `Clc1ccccc1-c1nc(-n2ccnc2)c2ccccc2n1`, the Potency was > 46 µM (inactive).
In the case of `Nc1nc(N)c(-c2cccc(C(F)(F)F)c2)c(Cc2cccc(C(F)(F)F)c2)n1`, the Potency is reported as > 46 µM (inactive).
For `FC(F)(F)c1ccccc1-c1nc(NCc2cccnc2)c2ccccc2n1`, the Potency was > 46 µM (inactive).
`COc1cccc(-c2nc(NCCN3CCOCC3)c3ccccc3n2)c1` was tested, and the Potency was > 46 µM (inactive).
For `COc1ccc2[nH]cc(CCNc3cc(-c4cccc(C#N)c4)ncn3)c2c1`, the Potency was > 46 µM (inactive).
With `CC(C)C[C@H](N)CSSC[C@@H](N)CC(C)C` the Potency was > 46 µM (inactive).
`c1ccc(Nc2nc(-c3ccoc3)nc3ccccc23)cc1` was tested, and the Potency was > 46 µM (inactive).
`CC(C)OC(=O)C(C#N)c1nc2ccccc2nc1N1CCCC1` (stereo not given) was tested, and the Potency was > 20.6 µM (inactive).
With `COc1ccc2[nH]cc(CCNc3ncnc4ccc(-c5ccccc5OC)cc34)c2c1` the Potency was > 46 µM (inactive).
In the case of `CN(C)c1ccc(-c2cncnc2NCCc2cnc[nH]2)cc1`, the Potency is reported as > 46 µM (inactive).
In the case of `O=c1c(CCc2ccccc2)nc2cnc(Oc3ccccc3)nc2n1C1CC1`, the Potency is reported as > 9.22 µM (inactive).
In the case of `N#Cc1ccccc1-c1ccc2ncnc(NCc3cccnc3)c2c1`, the Potency is reported as > 46 µM (inactive).
For `COc1ccc2[nH]cc(CCNc3ncncc3-c3ccc4c(c3)OCO4)c2c1`, the Potency was > 46 µM (inactive).
`Cc1nc2cnc(N3CCN(C)CC3)nc2n(CCc2ccccc2)c1=O` was tested, and the Potency was > 9.22 µM (inactive).
With `O=c1c(-c2cccc(F)c2)nc2cncnc2n1Cc1ccc(F)cc1` the Potency was > 9.22 µM (inactive).
With `COc1cccc(-c2ccc3ncnc(Nc4ccccc4)c3c2)c1` the Potency was > 46 µM (inactive).
For `COc1ccccc1-c1nc(NC2CC2)c2ccccc2n1`, the Potency was > 46 µM (inactive).
`c1ccc2c(NCCN3CCOCC3)nc(-c3ccc4c(c3)OCO4)nc2c1` was tested, and the Potency was > 46 µM (inactive).
`c1cncc(CNc2nc(-c3cccnc3)nc3ccccc23)c1` was tested, and the Potency was > 46 µM (inactive).
In the case of `O=c1cc(O)cc(/C=C\c2ccc(O)c(O)c2)o1`, the Potency is reported as > 46 µM (inactive).
For `COc1cccc(-c2ccc3ncnc(NCc4ccc(OC)cc4OC)c3c2)c1`, the Potency was > 46 µM (inactive).
For `COc1cccc(-c2ccc3ncnc(NCc4cnc(C)cn4)c3c2)c1`, the Potency was > 46 µM (inactive).
In the case of `COc1cccc(Cn2c(=O)c(CCc3ccccc3)nc3cnc(N(C)C)nc32)c1`, the Potency is reported as > 9.22 µM (inactive).
With `c1ccc(CNc2nc(-c3cccnc3)nc3ccccc23)cc1` the Potency was > 46 µM (inactive).
For `Cc1ccc(SCc2nnc(N)s2)cc1`, the Potency was > 20.6 µM (inactive).
With `COc1ccc(-c2nc3cnc(N4CCOCC4)nc3n(-c3ccc(OC)cc3)c2=O)cc1` the Potency was > 9.22 µM (inactive).
`CCNc1ncc2ncc(=O)n(Cc3cccc(OC)c3)c2n1` was tested, and the Potency was > 9.22 µM (inactive).

From PubChem BioAssay (NCATS)
Potency is read from the fitted curve at half-maximal effect.
